# Source: PubChem BioAssay
# The source made the active and inactive calls.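 Rule for the calls, unless noted: active = inhibition above 20% together with a positive visual image hit; inconclusive = visual image hit but inhibition not above 20%; inactive = no visual image hit.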
# Assays:
# [1] = inhibitors of TNFa-induced NFkB p65 translocation, primary screen, imaging, HUVEC, MLSMR starter and 10KST1 sets (AID 438); conditions: HUVEC TNFa-induced p65 nuclear translocation; cell count: measured here: nuclei count (cytotoxicity indicator), at 2.08 µM; inhibition: at 2 µM, stronger effect = higher value, 0% TNFa-plus-vehicle, 100% no-TNFa wells;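 note: compound added about 3h40 before a 20 min TNFalpha stimulation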;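 for inhibition: signal is the nuclear over cytoplasmic p65 intensity ratio per well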
# [2] = inhibitors of mutant huntingtin aggregation, primary screen, imaging, exon1htt(103Q)mCFP cells, high-content imaging (AID 483;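 active = visual image review flags a hit and inhibition of aggregation exceeds 20%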;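 note: compound exposure lasted 3 days before fixation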;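 for nuclei count: percent of the per-plate median nuclei count of sample wells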); conditions: exon1htt(103Q)mCFP cell line, aggregate imaging, at 2 µM; inhibition of aggregation: stronger effect = higher value; nuclei count: measured here: cell count, toxicity
# [3] = inhibitors of E-selectin induction by TNFa, primary screen, imaging, HUVEC, immunofluorescence, MLSMR starter and 10KST1 sets (AID 487;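 active = visually confirmed hit in the image check and inhibition above 20%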;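 for inhibition: signal is fraction of cell area covered by stained E-selectin grains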;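 for nuclei count: 100% = median nuclei count of all wells on the same plate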); conditions: HUVEC TNFalpha-induced E-selectin immunofluorescence imaging, at 2 µM; inhibition: stronger effect = higher value; nuclei count: measured here: cell number, toxicity
# [4] = biological target: Voltage-gated potassium channel subunit beta-2 (Rattus norvegicus) (UniProt P62483); test: KvBeta enzyme negative modulators, primary screen, biochemical, NADPH fluorescence (AID 622;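 active = fluorescence slope higher than the sample average by over 3 SD, cut at about -0.22 in these data, passing the limit was not always enough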;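 note: slope of raw intensity against log time taken from 70 to 1610 s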); conditions: recombinant KvBeta, 4-cyanobenzaldehyde reduction, at 10 µM, stronger effect = higher value
# [5] = biological target: Voltage-gated potassium channel subunit beta-2 (Rattus norvegicus) (UniProt P62483); test: KvBeta positive modulators, primary screen, biochemical, NADPH fluorescence (AID 623;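 active = NADPH fluorescence slope more negative than the mean of all samples by about 3 SD, 99.7% confidence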;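 note: fluorescence intensity change per second fitted from 20 to 320 s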); conditions: Recombinant KvBeta, NADPH fluorescence decrease slope, 10 min; at 10 µM; stronger effect = lower value
# [6] = biological target: Alpha-2C adrenergic receptor (Homo sapiens) (UniProt P18825); test: modulators of alpha2C/GIRK thallium flux, primary screen, cell-based, HEK293 alpha2C/GIRK1/2 (AID 624;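 active = fluorescence slope after compound addition differing from the mean of all screened samples at 99.7% confidence, in either direction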;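 note: slope of fluorescence ratio to pre-addition baseline per second over 15 to 24 s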); conditions: thallium flux BTC fluorescence, at 10 µM, actives lie on both sides
# [7] = inhibitors of Sendai virus-induced IRF3 signaling, primary screen, TLR/RLR signaling modifier project, cell-based, Sendai virus stimulus, luciferase, 10K MLSCN set (AID 602276;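 active = inhibition at or above 50% at 10 µM; inactive = inhibition below 50%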;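 note: firefly luciferase from ISG56 promoter only with Renilla not read in this screen; 0% = Sendai virus plus DMSO and 100% = medium plus DMSO without virus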); conditions: HEK293 RL24 IRF3 luciferase reporter, at 10 µM, stronger effect = higher value
# [8] = inhibitors of poly I:C-induced TLR3 signaling, primary screen, cell-based, poly I:C stimulus, luciferase, 10K MLSCN set (AID 602277;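 active = inhibition of the reporter signal at or above 50%; inactive = inhibition below 50%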); conditions: HEK293-TLR3 RL24 IRF3 luciferase reporter, at 10 µM, stronger effect = higher value
# Voltage-gated potassium channel subunit beta-2 (Rattus norvegicus), sequence (P62483 whole entry, looked up): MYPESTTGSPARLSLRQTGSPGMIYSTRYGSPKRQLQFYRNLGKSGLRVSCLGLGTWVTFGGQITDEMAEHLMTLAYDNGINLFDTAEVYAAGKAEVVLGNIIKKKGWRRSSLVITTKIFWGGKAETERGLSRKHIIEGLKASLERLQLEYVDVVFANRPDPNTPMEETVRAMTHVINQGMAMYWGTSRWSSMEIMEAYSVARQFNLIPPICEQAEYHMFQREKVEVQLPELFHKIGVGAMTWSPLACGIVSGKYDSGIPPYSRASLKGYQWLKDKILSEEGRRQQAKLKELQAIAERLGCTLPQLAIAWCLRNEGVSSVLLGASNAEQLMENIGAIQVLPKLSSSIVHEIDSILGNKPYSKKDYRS
# Alpha-2C adrenergic receptor (Homo sapiens), sequence (P18825 whole entry, looked up): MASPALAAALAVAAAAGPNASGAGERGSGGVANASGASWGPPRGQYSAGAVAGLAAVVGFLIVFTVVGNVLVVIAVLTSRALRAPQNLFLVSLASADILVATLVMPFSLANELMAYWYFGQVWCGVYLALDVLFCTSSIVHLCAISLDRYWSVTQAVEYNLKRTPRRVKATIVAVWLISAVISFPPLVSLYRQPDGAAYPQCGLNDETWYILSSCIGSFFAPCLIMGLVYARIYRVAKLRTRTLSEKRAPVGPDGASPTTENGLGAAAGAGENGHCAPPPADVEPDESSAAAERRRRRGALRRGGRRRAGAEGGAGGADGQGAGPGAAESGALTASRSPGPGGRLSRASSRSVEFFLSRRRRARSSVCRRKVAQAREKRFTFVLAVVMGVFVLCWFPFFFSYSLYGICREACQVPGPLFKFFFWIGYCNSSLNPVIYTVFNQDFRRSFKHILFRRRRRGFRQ
SMILES,cell count [1],inhibition [1],inhibition of aggregation [2],nuclei count [2] [%],inhibition [3],nuclei count [3] [%],fluorescence slope [4],NADPH fluorescence slope [5],slope [6],inhibition [7],inhibition [8]
COC(=O)C(C)NC(=O)C12CC3CC(CC(C3)C1)C2 (stereo unspecified),512,-5.8% (inactive),13.2% (inactive),103,-31% (inactive),124,-0.321 (inactive),-2.1e-05 (inactive),0.0064 (inactive),-0.739% (inactive),23% (inactive)
CCNCC(O)COCC(O)CNCC (stereo unspecified),493,-5.5% (inactive),-14.4% (inactive),84.2,4.5% (inactive),117,-0.256 (inactive),8.5e-06 (inactive),0.0061 (inactive),13.1% (inactive),21.4% (inactive)
CCOc1cc(C2C(C#N)=C(N)Oc3n[nH]c(CC)c32)ccc1OCCN1CCOCC1 (stereo unspecified),421,23.4% (active),12.6% (inactive),108,-49.3% (inactive),101,-0.506 (inactive),-3.1e-05 (inactive),0.00486 (inactive),14.3% (inactive),15.9% (inactive)
Cc1cccc(N2C(=O)CC(N(C(=O)c3ccco3)c3cccc(C)c3)C2=O)c1 (stereo unspecified),641,-9.3% (inactive),-5.2% (inactive),99,-156% (inactive),102,-0.504 (inactive),-5.1e-05 (inactive),0.00488 (inactive),13.6% (inactive),19% (inactive)
COC(=O)CSc1nnc(-c2ccncc2)o1,366,-6.8% (inactive),-4.1% (inactive),94.2,-16.8% (inactive),106,-0.46 (inactive),-4.6e-05 (inactive),0.00309 (inactive),6.97% (inactive),32.3% (inactive)
COc1ccc(CN(Cc2cc3cc4c(cc3[nH]c2=O)OCO4)C(=O)NC2CCCCC2)cc1,337,7.6% (inactive),38.7% (inactive),73.1,-75.9% (inactive),99.3,-0.368 (inactive),-5.1e-05 (inactive),0.0053 (inactive),5.31% (inactive),-1.61% (inactive)
COc1ccc(Cl)cc1Nc1nc(NCCO)nc(N2CCCC2)n1,390,-4.3% (inactive),5.8% (inactive),95.9,-6% (inactive),112,-0.595 (inactive),-2.1e-05 (inactive),0.00689 (inactive),11.5% (inactive),16.2% (inactive)
O=C(NCCC1=CCCCC1)N[C@@H](Cc1ccccc1)C(=O)O,377,-3.9% (inactive),-1.8% (inactive),108,-24.3% (inactive),115,-0.447 (inactive),-0.000113 (active),0.00549 (inactive),-1.48% (inactive),0.553% (inactive)
COc1cccc(S(=O)(=O)Nc2ccc(C(=O)N3CCN(C(=O)c4ccco4)CC3)cc2)c1,448,-3.9% (inactive),-8% (inactive),108,-65.5% (inactive),124,-0.507 (inactive),-3.8e-05 (inactive),0.00603 (inactive),8.1% (inactive),7.91% (inactive)
O=C(Nc1ccc(N2CCOCC2)cc1)C1CC1,344,3.5% (inactive),25% (inactive),83.9,-16.5% (inactive),121,-0.39 (inactive),-2.3e-05 (inactive),0.00566 (inactive),6.17% (inactive),-13.8% (inactive)
CCc1nc2sc(C)c(C)c2c(=O)n1CCO,396,7.2% (inactive),10.8% (inactive),81.4,-64.6% (inactive),103,-0.422 (inactive),1.1e-05 (inactive),0.00292 (inactive),5.69% (inactive),32% (inactive)
NS(=O)(=O)c1ccc(CCNC(=O)c2cccnc2)cc1,580,-8.3% (inactive),-11.5% (inactive),105,-75.4% (inactive),107,-0.276 (inactive),-6.8e-05 (inactive),0.00459 (inactive),10.9% (inactive),99.1% (active)
CCOC(=O)CSc1nnc([C@H](C)NC(=O)OC(C)(C)C)o1,552,12% (inactive),-32.6% (inactive),83.6,-35% (inactive),118,-0.471 (inactive),-3.4e-05 (inactive),0.00421 (inactive),3.34% (inactive),14.1% (inactive)
CCOc1ccc(Oc2nc(Nc3ccc(C)cc3)nc(N(C)C)n2)nn1,619,-0.3% (inactive),25.8% (inactive),71.1,-14.3% (inactive),106,-0.491 (inactive),-4.9e-05 (inactive),0.00543 (inactive),-17.8% (inactive),1.23% (inactive)
CCOC(=O)Nc1nnc(-c2ccccc2OC)s1,613,-2.7% (inactive),-8.8% (inactive),108,10.1% (inactive),102,-0.514 (inactive),1.1e-05 (inactive),0.00542 (inactive),-20.9% (inactive),-24.1% (inactive)
CCOc1ccccc1NC(=O)CN(c1ccc(C)cc1)S(=O)(=O)c1c(C)noc1C,322,2.2% (inactive),20.6% (inactive),97.9,35.2% (inactive),64.7,-0.606 (inactive),-6.6e-05 (inactive),0.00658 (inactive),6.02% (inactive),28.1% (inactive)
COc1ccc(-n2c(SCC(=O)c3c(N)n(C)c(=O)n(C)c3=O)nc3ccccc32)cc1,735,1.4% (inactive),10.2% (inactive),110,-35.8% (inactive),106,-0.581 (inactive),-4.1e-05 (inactive),0.00517 (inactive),10.6% (inactive),14.8% (inactive)
O=C(OCC#CCSc1nc2ccccc2s1)c1ccco1,639,-19.8% (inactive),-8.9% (inactive),116,-28.5% (inactive),100,-0.471 (inactive),2.6e-05 (inactive),0.00607 (inactive),-14.4% (inactive),-21.9% (inactive)
O=C1C2ON(c3ccc(Cl)cc3)C(c3ccco3)C2C(=O)N1c1ccccc1 (stereo unspecified),510,-2% (inactive),15.7% (inactive),97,-106% (inactive),107,-0.511 (inactive),-2.4e-05 (inactive),0.00581 (inactive),-6.65% (inactive),-3.63% (inactive)
CCCCN(C)C(=O)c1ccc(CS(=O)(=O)c2ccccc2C)o1,315,-10.4% (inactive),10.5% (inactive),65.2,-44.3% (inactive),111,-0.569 (inactive),-1.2e-05 (inactive),0.00658 (inactive),7.73% (inactive),13.7% (inactive)
Cc1cc(=O)[nH]c(=S)n1-c1ccccc1,656,7.7% (inactive),5.6% (inactive),103,23.3% (inactive),103,-0.564 (inactive),-3e-05 (inactive),0.00585 (inactive),15.3% (inactive),23.5% (inactive)
N#CC1=C(N)SC(N)=C(C#N)C1c1ccc(C(F)(F)F)cc1,520,-1.5% (inactive),-11.9% (inactive),114,-69.1% (inactive),187,-0.472 (inactive),2.9e-05 (inactive),0.00688 (inactive),-1.4% (inactive),-49.4% (inactive)
CCCCC(=O)Nc1ccc(NC(=O)C2CC2)nc1,558,19.2% (inactive),16% (inactive),67.6,22.7% (inactive),94.2,-0.474 (inactive),-6e-05 (inactive),0.00505 (inactive),3.06% (inactive),-2.76% (inactive)
Cc1cc(C)cc(NC(=O)CSc2nnc(Cc3cccn3C)n2-c2ccc(F)cc2)c1,479,4% (inactive),36.9% (inactive),12.9,39.4% (inactive),96.5,-0.519 (inactive),-2e-05 (inactive),0.00611 (inactive),13.7% (inactive),25.8% (inactive)
Cn1c(=O)[nH]c(=O)c2c1nc(Br)n2Cc1ccccc1F,668,8.8% (inactive),19.4% (inactive),68.3,4.9% (inactive),106,-0.467 (inactive),-3.7e-05 (inactive),0.00509 (inactive),9.21% (inactive),12.8% (inactive)
COc1ccc(OCC(=O)N2CC3(C)CC2CC(C)(C)C3)cc1 (stereo unspecified),403,-0.6% (inactive),-6.4% (inactive),122,-55.8% (inactive),97.4,-0.495 (inactive),-6.6e-06 (inactive),0.004 (inactive),20% (inactive),26.7% (inactive)
